Screening results as filed in PubChem.
hcDAF12 agonist = H. contortus DAF-12 nuclear receptor activators, primary screen, cell-based, luminescence, HEK293, lit1-tk-luc reporter; HEK293 hcDAF-12 lit1-tk-luc reporter; 0% DMSO, 100% Δ7-dafachronic acid; activation, % at 6.8 µM; actives 1.4% (n = 370,000); AID 652067, 2013;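 active = activation above the mean of all tested compounds plus 3 SD, cut at about 5.5% in these data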
DAX1 inh-1 = DAX1 (NR0B1) inhibitors, primary screen, cell-based, HEK293, Gal4-DAX1, luciferase luminescence; Nuclear receptor subfamily 0 group B member 1 (Homo sapiens), P51843; inhibition, % at 6.75 µM; AID 504766, 2011; actives 0.99% (n = 340,000); HEK293 Gal4-DAX1 luciferase reporter;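 active = inhibition above the mean over all tested compounds plus 3 SD, cut at about 4.2% in these data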;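 also: inhibition shows as a rise in luminescence from relieved DAX1 repression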
ssDAF-12 act = S. stercoralis DAF-12 nuclear receptor activators, primary screen, cell-based, luminescence, HEK293, GRIP1 co-expression, lit1-tk-luc | Nuclear hormone receptor DAF-12 (Strongyloides stercoralis) | HEK293 ssDAF-12/GRIP1 lit1-tk-luc reporter; % of 3 µM dafachronic acid response | activation, % at 6.8 µM | actives 1% (n = 370,000);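 active = activation above the mean over all tested compounds plus 3 SD, cut at about 0.9% in these data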
hgDAF12 agonist = H. glycines DAF-12 receptor agonists, primary screen, cell-based, luminescence, HEK293, GAL4 fusion, UAS-luciferase. Nuclear hormone receptor DAF-12 (Heterodera glycines), GAL4 fusion. HEK293 GAL4-hgDAF12 UAS-luciferase reporter, agonist luminescence; normalized to butyrate control. activation, % at 6.8 µM. actives 1.8% (n = 370,000). AID 687014, 2013;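 active = activation above a cutoff set at the mean of all screened compounds plus 3 SD, cut at about 10% in these data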
DAX1 inh-2 = DAX1 (NR0B1) inhibitors on StAR promoter, primary screen, cell-based, luminescence, SF-1 (NR5A1), full-length DAX-1; HEK293T StAR-luciferase reporter, SF-1/DAX-1 repression relief; inhibition, % at 6.8 µM; AID 652010, 2013; actives 1.1% (n = 370,000);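 active = inhibition above the mean over all tested compounds plus 3 SD, cut at about 3.6% in these data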;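 also: higher inhibition means more luminescence from relief of DAX-1 repression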
DAX1 conf = DAX1 (NR0B1) inhibitors relieving SF-1 repression, confirmation, cell-based, luminescence, HEK293T, full-length DAX-1, SF-1 activated StAR promoter. shares compounds with DAX1 inh-2. inhibition, % at 6.8 µM. HEK293T StAR-promoter luciferase reporter, SF-1/DAX-1 repression. actives 87% (n = 2,400). AID 652134, 2013;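 active = inhibition above the average of every tested compound plus 3 SD, cut at about 3.8% in these data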
Target sequence (P51843 whole entry, looked up): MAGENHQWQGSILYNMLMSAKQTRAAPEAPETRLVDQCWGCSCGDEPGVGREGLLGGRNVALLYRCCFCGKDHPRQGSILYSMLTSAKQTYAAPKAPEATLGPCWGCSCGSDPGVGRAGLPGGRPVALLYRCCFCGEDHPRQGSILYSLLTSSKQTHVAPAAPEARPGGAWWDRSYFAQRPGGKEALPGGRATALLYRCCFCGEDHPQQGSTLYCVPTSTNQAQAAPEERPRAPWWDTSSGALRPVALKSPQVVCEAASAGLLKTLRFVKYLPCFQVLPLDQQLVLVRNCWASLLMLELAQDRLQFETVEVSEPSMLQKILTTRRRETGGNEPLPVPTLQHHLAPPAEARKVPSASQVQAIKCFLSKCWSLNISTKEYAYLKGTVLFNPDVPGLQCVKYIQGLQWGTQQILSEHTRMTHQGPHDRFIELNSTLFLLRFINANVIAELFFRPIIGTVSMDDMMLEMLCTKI
SF1 AF2mut Luc = StAR reporter signal changes without DAX1, counter-screen for DAX1 inhibitor project, cell-based, luminescence, AF-2 mutant SF-1, transactivation | inhibition, % at 6.8 µM | shares compounds with DAX1 inh-2 | AID 652136, 2013 | actives 78% (n = 2,400) | HEK293 StAR-luciferase, SF-1 AF2 mutant;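 active = inhibition above the mean of all tested compounds plus 3 SD, cut at about 3% in these data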
A number is an active result; i = inactive; nt = not tested or not shown. Hits are enriched below; roughly 4.1% of the tested compounds scored in any of these assays.

SMILES	hcDAF12 agonist	DAX1 inh-1	ssDAF-12 act	hgDAF12 agonist	DAX1 inh-2	DAX1 conf	SF1 AF2mut Luc
O=C(Nc1ccc(CN2CCOCC2)cc1)c1cc2ccccn2n1	i	i	i	i	6.2	9.8	3.0
O=S(=O)(Nc1cccc(-c2ccc(N3CCCCCC3)nn2)c1)c1cccc(F)c1	i	i	i	i	4.6	6.9	4.4
COc1ccc(C2=NN3C(C2)c2ccccc2OC3c2cccs2)cc1 (stereo unspecified)	7.9	i	i	23	4.5	12	7.6
O=C(COc1ccc2ccccc2c1Br)Nc1cccnc1	i	i	i	i	5.1	4.2	i
Cc1n[nH]c(C)c1NC(=O)CN1CCN(S(=O)(=O)c2ccc(C(F)(F)F)cc2)CC1	i	i	i	i	4.6	i	5.2
COc1ccc(C(=O)Nc2cccc(NC(C)=O)c2)cc1	i	nt	i	i	i	nt	nt
C=CCOC(=O)N1CCN(C(=O)c2ccc3c(c2)nc(C)n3C2CCCC2)CC1	i	nt	i	i	i	nt	nt
O=C(NCCc1ccc(F)cc1)NC12CC3CC(CC(C3)C1)C2	i	i	i	i	8.3	10	7.6
Cc1ccnc(NC(=O)CCNC(=O)c2ccc(Cl)cc2)c1	i	i	i	11	5.1	14	7.0
Cc1ccc(/C(N)=N/OC(=O)c2ccc3c(c2)OCO3)cc1	i	i	i	i	i	nt	nt
Cc1ccc2nc(SCC(=O)N3CCCC3)[nH]c2c1	i	i	i	i	4.8	12	6.1
O=C(CSc1nnc(COc2ccc(Cl)cc2)n1Cc1ccco1)Nc1ccc(OCc2ccccc2)cc1	i	nt	i	i	i	nt	nt
CCc1ccc(Oc2c(Cl)cnn(-c3ccc(C)cc3)c2=O)cc1	i	nt	i	i	nt	nt	nt
CCc1noc(C)c1C(=O)NCCc1ccccc1	i	i	i	i	5.3	6.1	4.8
Cc1ccc(N=C/C(C(=O)C(F)(F)F)=C(\O)c2cccs2)cc1	6.5	i	i	i	4.5	18	6.2
Cc1ccsc1C(=O)NNC(=O)C1CCCCC1C(=O)O (stereo unspecified)	i	i	i	16	6.2	4.0	i
O=C(Nc1ccc(-c2nc3ccccc3[nH]2)cc1)C1CCCO1 (stereo unspecified)	i	i	i	13	7.7	15	8.9
CCn1c(=O)c(-c2cc(=O)[nH][nH]2)c(O)c2ccccc21	i	i	i	i	i	nt	nt
CCOc1ccc(S(=O)(=O)Nc2ccc(C(=O)NCC3(N4CCCCC4)CCCCC3)cc2)cc1	i	i	i	i	8.7	8.3	4.9
CCCC(=O)N1CCC[C@]2(CC[C@H](CCC(C)=O)O2)C1	i	nt	i	i	i	nt	nt
Cc1ccsc1C(=O)NCCc1c[nH]c2ccccc12	i	i	i	i	4.6	5.9	2.9
Cc1ccc(-n2c(SCC(=O)C(C)(C)C)nnc2-c2cccc(C)c2)cc1	i	nt	i	i	i	nt	nt
O=C(NCCC1=CCCCC1)c1ccc([N+](=O)[O-])cc1	i	i	i	13	4.6	13	7.2
Cc1nn(Cc2c(F)c(F)c(F)c(F)c2F)c(C)c1NC(=O)c1ccc(COc2ccccc2Cl)cc1	i	i	i	i	i	nt	nt
COc1ccc(/C=C2\S/C(=N/S(=O)(=O)c3cccs3)NC2=O)cc1	i	i	i	i	i	nt	nt
SMILES	hcDAF12 agonist	DAX1 inh-1	ssDAF-12 act	hgDAF12 agonist	DAX1 inh-2	DAX1 conf	SF1 AF2mut Luc
N/C(=N\OC(=O)/C=C/c1ccccc1)c1ccc(Cl)cc1	i	nt	i	i	i	nt	nt
COc1ccccc1-c1cc(C(=O)NC(C)C)no1	i	i	i	i	i	nt	nt
C/C(=N\Nc1ccc(Cl)c(C(=O)O)c1)c1cccs1	i	i	i	i	i	nt	nt
C=CCSc1nnc(NC(=O)C2=COCCO2)s1	5.7	i	i	i	6.8	7.1	6.6
Cc1csc(NC(=O)c2cc(C)on2)n1	i	i	i	i	7.0	6.8	5.9
COC(=O)c1ccc(C(=O)OC)c(NC2=NS(=O)(=O)c3ccccc32)c1	i	i	i	i	i	nt	nt
COc1cc2c(c(OC)c1OC)-c1ccc(OC)c(=O)cc1[C@@H](NC(C)=O)CC2	i	i	i	i	6.5	23	i
C/C(=N/NC(=O)c1ccoc1C)c1ccc(NC(=O)C2CCCC2)cc1	6.0	i	i	15	6.1	5.3	4.2
CC(=O)N(C)c1ccc(N=Nc2ccc3ncccc3c2)cc1	5.7	i	i	12	5.5	10	3.7
COc1cc([C@@H]2c3cc4c(cc3[C@H](O)[C@H]3COC(=O)[C@H]23)OCO4)cc(OC)c1OC	i	i	i	i	12	15	i
CCOc1cc(N2CCOCC2)c(OCC)cc1NC(=O)Cn1nc(C)c([N+](=O)[O-])c1C	i	i	i	i	4.7	i	i
COc1cccc(CC(=O)N(Cc2ccccc2)c2ccccc2C(=O)Nc2cc(OC)ccc2OC)c1	i	nt	i	i	i	nt	nt
O=c1[nH]c(Nc2ccccc2)cc2cc(Br)ccc12	i	i	i	i	i	nt	nt
Cc1ccc(C(=O)Nc2cnc3ccccc3c2)cc1	i	i	i	i	i	nt	nt
Cc1c(NC(=S)NC(=O)c2cc3ccccc3o2)cccc1C(=O)O	i	i	i	i	6.8	6.6	5.8
N#Cc1c(NC(=O)c2ccco2)sc2c1CCC2	i	i	i	11	9.4	9.1	3.7
CCn1c(=O)n(CC(=O)N2CCCN(Cc3ccccc3)CC2)c(=O)c2ccccc21	i	nt	i	i	i	nt	nt
COc1cccc(N2CCN(C(=O)c3ccc(CS(=O)c4ccccc4C)o3)CC2)c1 (stereo unspecified)	i	i	i	i	i	nt	nt
